Assay [1] relates to Human papillomavirus type 1a protein E7 (residues 44-93). Put plainly: small molecules binding HPV E7 44-93 – biochemical, small-molecule microarray, residues 44-93, 635 nm fluorescence, primary screen (AID 1108).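 Also: E7 fragment applied at 1 µg/mL in TBST for 1 h at 4 C; score combines spot fluorescence with its signal to noise ratio.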 Conditions: fluorescence 635 nm, higher = more signal.
Assay [2] can be described thus: hepatitis C replication reporter changes, two-sided – Huh7 cells, luciferase reporter, HCV replication inhibitor project, primary screen (AID 1109).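 Also: huh7 hepatoma cells harbouring a luciferase neomycin HCV replicon reporter; luciferase luminescence as measure of HCV replicon replication; test concentration not given here.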 Conditions: Huh7 HCV replicon luciferase reporter, 48 h; higher = more signal.
The target of assay [3] is Left-right determination factor 2 (Homo sapiens) (UniProt O00292). Briefly: small molecules binding LEFTY2 protein – biochemical, small-molecule microarray, 635 nm fluorescence scan, primary screen (AID 1110). The following applies: higher = more signal.
The target in assay [4] is Calmodulin-1 (Homo sapiens) (UniProt P0DP23). Briefly: small molecules binding calmodulin-1 with EGTA – biochemical, small-molecule microarray, Cy5-labelled CALM1, profiling panel (AID 1111).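 Also: labelled calmodulin applied in Tris saline Tween buffer holding calcium plus EGTA and DTT.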 The following applies: Cy5-CALM1 binding fluorescence, higher = more signal.
Assay [5] shares this target. Briefly: small molecules binding Ca-loaded calmodulin-1 – biochemical, small-molecule microarray, Cy5-labelled CALM1, plus calcium, artefact control for SMM control-protein annotation, profiling panel (AID 1112).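 Also: score merges spot fluorescence with signal to noise from triplicate slides.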 The following applies: Cy5-CALM1 binding fluorescence, higher = more signal.
A short description of assay [6]: probe aWnt5a binding to arrayed compounds – biochemical, biotinylated probe, 635/667 nm fluorescence, primary screen (AID 1113).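 Also: score merges 667 nm fluorescence intensity with signal-to-noise per printed feature.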 The following applies: small-molecule microarray, higher = more signal.
Assay [7] is described as follows: probe aShh binding to arrayed compounds – biochemical, biotinylated probe, 635/667 nm fluorescence, primary screen (AID 1114).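 Also: probe is biotin-labelled aShh protein from a stem cell growth factor screen; measures binding of labelled protein to compounds printed on the slide; score merges feature fluorescence at 667 nm with signal-to-noise.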 The following applies: small-molecule microarray, higher = more signal.
Assay [8] is described as follows: probe aNog binding to arrayed compounds – biochemical, biotinylated probe, 635/667 nm fluorescence, primary screen (AID 1115).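 Also: probe is biotinylated aNog protein used at 0.15 µg/mL for 1 h at 4 C; z-score combines 667 nm fluorescence of each spot with its signal to noise.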 Conditions: small-molecule microarray, higher = more signal.
Assay [9] has as its target Torsin-1A-interacting protein 1 (Homo sapiens) (UniProt Q5JTV8). Put plainly: compound microarray binding of lysate hLAP1 – cell lysate, small-molecule microarray, COS7 lysate, 635/667 nm fluorescence, primary screen (AID 1116). Conditions: 635 nm fluorescence, higher = more signal.
In assay [10] the target is Alpha-bungarotoxin (Bungarus multicinctus) (UniProt P60615). Put plainly: compounds binding labelled alpha-BTX control protein – biochemical, small-molecule microarray, Alexa647 label, 635/667 nm fluorescence, artefact control for SMM control protein annotation, profiling panel (AID 1117). Conditions: alpha-BTX-A647 binding fluorescence, higher = more signal.
Alpha-bungarotoxin (Bungarus multicinctus), sequence (P60615 whole entry, looked up): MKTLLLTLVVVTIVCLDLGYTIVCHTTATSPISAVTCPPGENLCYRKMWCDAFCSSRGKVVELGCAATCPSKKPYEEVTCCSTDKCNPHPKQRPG

Torsin-1A-interacting protein 1 (Homo sapiens), sequence (Q5JTV8 whole entry, looked up): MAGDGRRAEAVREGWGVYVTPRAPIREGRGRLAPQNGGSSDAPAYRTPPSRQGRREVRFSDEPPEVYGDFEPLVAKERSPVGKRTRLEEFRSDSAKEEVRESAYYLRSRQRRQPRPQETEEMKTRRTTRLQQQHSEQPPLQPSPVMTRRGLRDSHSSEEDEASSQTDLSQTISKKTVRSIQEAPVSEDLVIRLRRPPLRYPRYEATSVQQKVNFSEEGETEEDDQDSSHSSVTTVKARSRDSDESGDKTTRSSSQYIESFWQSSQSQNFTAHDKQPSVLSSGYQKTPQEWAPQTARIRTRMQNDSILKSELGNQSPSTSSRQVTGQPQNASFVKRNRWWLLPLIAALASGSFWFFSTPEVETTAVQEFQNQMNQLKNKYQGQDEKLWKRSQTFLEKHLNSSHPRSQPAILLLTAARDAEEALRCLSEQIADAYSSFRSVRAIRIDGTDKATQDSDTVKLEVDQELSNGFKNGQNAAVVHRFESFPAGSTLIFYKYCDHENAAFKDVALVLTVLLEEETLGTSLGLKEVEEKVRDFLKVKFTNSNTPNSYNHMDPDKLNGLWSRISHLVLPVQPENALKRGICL
Left-right determination factor 2 (Homo sapiens), sequence (O00292 whole entry, looked up): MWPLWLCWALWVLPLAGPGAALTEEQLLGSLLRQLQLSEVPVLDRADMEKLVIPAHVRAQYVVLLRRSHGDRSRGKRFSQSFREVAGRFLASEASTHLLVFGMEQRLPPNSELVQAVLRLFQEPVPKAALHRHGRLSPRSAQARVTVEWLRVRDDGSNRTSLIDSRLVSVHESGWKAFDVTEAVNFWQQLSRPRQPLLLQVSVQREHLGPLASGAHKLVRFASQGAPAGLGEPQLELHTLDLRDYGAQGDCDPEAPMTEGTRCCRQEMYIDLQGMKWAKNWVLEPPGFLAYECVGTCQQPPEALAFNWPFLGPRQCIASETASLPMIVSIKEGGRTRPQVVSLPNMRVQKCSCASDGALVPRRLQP

With `CO[C@@H](C(C)C)[C@@H](C)C1OC(=O)CC1O` (stereo not given in full), the composite z-score in [1] was -0.175; in [3] it was 0.0752; in [4] it was -0.32; in [5] it was 0.192; in [6] it was -0.232; in assay [7] it was -0.171. Besides, the results for the composite z-score in assay [8], in [9] and in assay [10] were -0.478, -0.214 and -0.427, respectively. In [2], this compound had a z-score of 0.975.
`C#CCCCON=C1C[C@@H](O)[C@@H](O)[C@@H]2[C@@H]3C(=O)N(C[C@@H]4CCCO4)C(=O)[C@@H]3CC[C@@H]12`: the composite z-score is 0.578 in assay [1]; 0.386 in assay [3]; -0.358 in assay [4]; -0.129 in assay [5]; -0.0865 in [6]; -0.153 in [7]. The composite z-score in assay [8] is 0.223; in [9], -0.0438; in assay [10], 0.506. Further, the z-score in assay [2] came to 0.367.
As to `COC(=O)[C@@H]1CC[C@H](C)[C@@H](c2ccc(Br)cc2)N1C[C@H](O)CN=[N+]=[N-]`, the composite z-score is 0.0343 in assay [1]; 0.346 in assay [3]; 0.0364 in [4]; 0.123 in assay [5]; 0.14 in [6]; -0.0243 in [7]. Also, the composite z-score was -0.183 in assay [8], -0.133 in assay [9] and 0.426 in [10]. For the same compound, in assay [2], the z-score was -0.0104.
For the compound `CC(C)[C@@H](OCc1ccccc1)[C@H](C)C=NOC[C@@H](O)[C@H]1O[C@@H]2OC(C)(C)O[C@@H]2[C@H]1O`, the composite z-score in assay [1] is 0.436; in [3], 0.413; in assay [4] it was 0.178; in [5], -0.606; in assay [6] it was -0.15; in [7], -0.634. For the same compound, the composite z-score in assay [8] was 0.848; in assay [9], 0.145; in assay [10] it was 0.278. In [2], this compound had a z-score of -1.75.
On to `CCc1cc2c(nc1CC)CCN(CCC(C)=NOC(C)CN1CCCCc3nc(C)c(C)cc31)C2` (stereo not given), for which the composite z-score in assay [1] was 1.38; in assay [3], 0.772; in [4], 0.499; in assay [5] it was 0.455; in assay [6] it was -0.0735; in assay [7], 0.0639. Moreover, the composite z-score was -0.1 in assay [8], 0.272 in assay [9] and 0.946 in [10]. This compound also returned a z-score in assay [2] of -4.08.
As to `C#CCCCON=C1C[C@@H](O)[C@@H](O)[C@@H]2[C@@H]3C(=O)N(CC)C(=O)[C@@H]3CC[C@H]12`, the composite z-score in [1] was 0.51; in [3], 0.278; in assay [4] it was -0.0398; in [5], -0.304; in [6] it was -0.089; in [7], -0.307. The composite z-score in assay [8] was -0.353; in assay [9], 0.779; in [10], 0.573. Besides, in assay [2], the z-score was -0.0718.
Consider `CC(C)CON=C1C[C@@H](O)[C@@H](O)[C@@H]2[C@@H]3C(=O)N([C@@H](C)c4ccccc4)C(=O)[C@@H]3CC[C@@H]12`, for which the composite z-score in [1] was -0.0319; in assay [3] it was 0.236; in assay [4], -0.231; in [5], -0.282; in assay [6], -0.124; in assay [7], -0.289. Besides, the composite z-score is -0.222 in [8], 0.179 in assay [9] and 0.0887 in [10]. In assay [2], this compound had a z-score of -0.265.
In the case of `C[C@@H]1CC[C@H]2C(=O)OC(CN3C(=O)c4ccccc4C3=O)CN2[C@H]1c1ccc(Br)cc1` (stereo not given in full), the composite z-score in [1] is 0.901; in [3], 0.113; in assay [4] it was 1.53; in assay [5] it was 0.772; in [6] it was -0.091; in assay [7] it was 0.111. Further, the figures for the composite z-score in assay [8], in assay [9] and in assay [10] were 0.243, 0.419 and 0.666, respectively. In assay [2], the z-score was determined as 0.302.
Take `CO[C@@H]1C=CCC(=O)N[C@@H](C)C(=O)OC[C@@H](OC)[C@H](C)C=CCC(=O)OC[C@H]1C`: the composite z-score is -0.669 in [1]; 1.48 in assay [3]; -1.14 in assay [4]; -1.96 in assay [5]; -0.152 in assay [6]; -0.0035 in [7]. Moreover, the composite z-score in assay [8] was determined as 0.109; in assay [9], 0.037; in [10], 0.373. This compound also registered a z-score in assay [2] of 0.388.
With `C#CCCCON=C1[C@H]2CCn3c(=O)n([C@@H](CC)c4ccccc4)c(=O)n3[C@H]2[C@H](O)[C@@H]2O[C@H]12`, the composite z-score in [1] was -0.194; in assay [3], 0.0878; in assay [4] it was -0.184; in assay [5] it was -0.483; in assay [6] it was -0.0799; in [7], -0.0295. For the same compound, the composite z-score in [8] was -0.35; in assay [9], -0.0356; in assay [10] it was -0.151. The same compound registered a z-score in [2] of -3.43.
Regarding `CC[C@@H](c1ccccc1)n1c(=O)n2n(c1=O)[C@H]1[C@H](O)[C@@H]3O[C@@H]3C(=NOCc3ccccc3)[C@H]1CC2`, the composite z-score in [1] is 0.502; in assay [3], 0.244; in assay [4] it was 0.207; in [5] it was -0.258; in [6], -0.107; in [7], -0.0146. Besides, the composite z-score is -0.0606 in assay [8], -0.0058 in assay [9] and 0.919 in assay [10]. Moreover, in assay [2], the z-score is -4.13.
On to `C[C@@H]1CC[C@H]2C(=O)OC(Cc3ccccc3)CN2[C@H]1c1ccc(Br)cc1` (stereo not given in full), for which the composite z-score in assay [1] was 0.911; in assay [3], 0.34; in [4], -0.241; in assay [5], -0.536; in assay [6], -0.228; in assay [7], -0.0146. In addition, the composite z-score in [8] came out at 0.105; in [9], 0.781; in [10] it was 0.599. The z-score in [2] came out at 0.161.
Turning to `CC(=O)OC[C@H]1O[C@H](CC=NOC[C@@H](O)COCc2ccco2)C=C[C@@H]1OC(C)=O`, the composite z-score in assay [1] is -0.646; in assay [3], 0.898; in assay [4] it was -1.18; in assay [5], -2.22; in [6], -0.102; in assay [7], -0.356. For the same compound, the composite z-score in assay [8] is -0.498; in assay [9], 1.58; in [10] it was -0.663. The compound also displayed a z-score in assay [2] of 0.586.
Consider `CCN1C(=O)[C@H]2[C@H]3[C@H](O)[C@H](O)CC(=NO[C@H](C)c4cn([C@@H]5COC[C@H]5O)nn4)[C@@H]3CC[C@H]2C1=O`, for which the composite z-score was -0.137 in [1]; 0.684 in assay [3]; -0.3 in [4]; -0.4 in assay [5]; -0.0445 in [6]; -0.291 in assay [7]. Further, the composite z-score was 0.0043 in assay [8], -0.0938 in assay [9] and -0.23 in [10]. This compound yielded a z-score in assay [2] of -0.936.
For `C[C@@H](c1ccccc1)N1C(=O)[C@H]2[C@H]3[C@H](O)[C@H](O)CC(=NOCc4ccccc4)[C@@H]3CC[C@H]2C1=O`, the composite z-score in assay [1] was -0.233; in assay [3], 0.11; in [4] it was -0.38; in assay [5] it was -0.0198; in [6], 0.0061; in assay [7], -0.276. Also, the composite z-score in assay [8] was found to be 0.593; in assay [9] it was 0.348; in assay [10], 0.993. In assay [2], this compound had a z-score of -0.701.
With `CCCNC(=O)OC[C@H]1O[C@H](CCON=C2c3cc(OC)ccc3O[C@H](c3cccc(OC)c3)[C@H]2O)C=C[C@@H]1Oc1ccc(OC)cc1`, the composite z-score was 0.523 in assay [1]; 0.322 in assay [3]; 0.571 in assay [4]; 0.0967 in [5]; -0.187 in [6]; -0.0035 in [7]. Further, the composite z-score is -0.239 in assay [8], 1.28 in [9] and 1.2 in assay [10]. In assay [2], the z-score is -3.02.
`O=C(NN=C1C[C@@H](O)[C@@H](O)[C@@H]2[C@@H]3C(=O)N(Cc4ccc5c(c4)OCO5)C(=O)[C@@H]3CC[C@@H]12)OCc1ccccc1`: the composite z-score in [1] was -0.189; in assay [3], 0.0764; in [4], -0.114; in assay [5], -0.103; in [6] it was -0.176; in [7], 0.227. The composite z-score was -0.0498 in assay [8], 0.739 in assay [9] and 0.26 in assay [10]. This compound also displayed a z-score in [2] of -1.39.
Turning to `COC(=O)CC=C[C@@H](C)[C@@H](C=NOC[C@@H](O)COCc1ccco1)NS(=O)(=O)c1ccc(C)cc1`, the composite z-score in [1] was -1.24; in assay [3] it was 1.04; in assay [4], -2.79; in assay [5] it was -2.64; in assay [6], -0.166; in [7], -0.162. Further, the composite z-score in [8] is -0.252; in assay [9] it was -0.435; in assay [10] it was -0.672. Besides, the z-score in assay [2] was -0.42.

(Values after PubChem BioAssay.)
